Inconclusive results are not listed. Active and inactive are the calls of the source. Calls come from the whole dose curve; as a rule, active = well fitted curve in the direction sought with a large enough effect; inconclusive = small, poorly fitted or top-dose-only effect, or another doubt; inactive = no such curve, though single readings can be large; an effect the other way counts as inactive or inconclusive.

The nature of experiment [1]: OV-KATE Cancer Cell Toxicity qHTS against the NCATS CANVASS Library (AID 1347345). A digest of the protocol: (§1)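 1000 cells/well seeded and rested 4 h at 37 °C before pin transfer of compounds in an 11-pnt series. Exposure 72 h at 37 °C/5% CO2; viability by CellTiter-Glo luminescence after 15 min at room temperature.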
For orientation: qHTS replaces the single test concentration by a dilution series.

Experiment [2] can be described thus: OV-SAHO Cancer Cell Toxicity qHTS against the NCATS CANVASS Library (AID 1347348). Note: nearly all actives have a fitted effect of over 55% in size. Note: potency is the fitted concentration of half-maximal effect. A digest of the protocol: as §1
Experiment [3] in a line: SW1088 Cancer Cell Toxicity qHTS against the NCATS CANVASS Library (AID 1347350). Note: nearly all actives have a fitted effect of over 75% in size. Note: potency is the fitted concentration of half-maximal effect. The method in brief:
as §1

Experiment [4] in a line: A2780 Cisplatin Sensitive Ovarian Cancer Cell Toxicity qHTS against the NCATS CANVASS Library (AID 1347353). Note: nearly all actives have a fitted effect of over 60% in size. Note: potency is the fitted concentration of half-maximal effect. The method in brief:
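A2780 cisplatin-sensitive cells (750 per well) were seeded, left 4 h at 37 °C, then pin-dosed in an 11-point series. After 72 h at 37 °C/5% CO2, viability was measured as ATPLite luminescence.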

The nature of experiment [5]: HEK-293 Cancer Cell Toxicity qHTS against the NCATS CANVASS Library (AID 1347355). For outcome: series mostly up to about 46 µM. Note: nearly all actives have a fitted effect of over 65% in size. Note: potency is the fitted concentration of half-maximal effect. The method in brief:
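Cells were seeded at 1000 per well and allowed to settle 4 hours at 37 degrees C before pin transfer of compounds as an 11-point series. Viability was read by CellTiter-Glo luminescence after 72 hours' exposure.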

Experiment [6] can be described thus: HEK293 24hr Apoptosis Induction qHTS against the NCATS CANVASS Library (AID 1347359). A digest of the protocol: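 HEK293 cells, 500 per well, exposed to an 11-point compound series for 24 hours at 37 degrees C. Caspase 3/7 activity read by Caspase-Glo luminescence (DEVD substrate) after 15 min at room temperature.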
The nature of experiment [7]: KB-8-5-11 Cancer Cell Toxicity qHTS against the NCATS CANVASS Library (AID 1347364). Note: nearly all actives have a fitted effect of over 75% in size. Note: potency is the fitted concentration of half-maximal effect. The method in brief: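 KB-8-5-11 cells (500/well) in DMEM + 10% FBS were exposed to compounds in an 11-point qHTS series for 72 hr at 37C, 5% CO2. Viability was read by CellTiter-Glo luminescence.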
Experiment [8] is described as follows: SDT Cancer Cell Toxicity qHTS against the NCATS CANVASS Library (AID 1347365). Note: nearly all actives have a fitted effect of over 60% in size. Note: potency is the fitted concentration of half-maximal effect. The method in brief: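 SDT canine glioma cells (500 cells/well) were exposed to compounds in an 11-point series for 72 hr at 37C, 5% CO2; viability was read as ATP content by CellTiterGlo luminescence.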
The nature of experiment [9]: qHTS for ATAD5 Agonist screened against the NCATS CANVASS Library (AID 1347367).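 Note: luciferase reporter driven by ATAD5 which rises upon DNA damage.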 The method in brief:
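HEK293T cells stably carrying an ATAD5-controlled luciferase reporter (2000 cells/well) attached for 5 hr, then received compounds in an 11-point series for 16hr at 37C. Luminescence was read after a 30 min room-temperature reagent step.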

Experiment [10] in a line: G06 Cancer Cell Toxicity qHTS against the NCATS CANVASS Library (AID 1347368). Note: nearly all actives have a fitted effect of over 60% in size. Note: potency is the fitted concentration of half-maximal effect. The method in brief: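 G06 dog glioma cells seeded at 500 cells/well were exposed to compounds (11-point qHTS series) for 72 hr at 37C, 5% CO2; viability read as ATP content by CellTiterGlo luminescence.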
Experiment [11] in a line: qHTS for Hypoxia signaling pathway (HIF-1) antagonists against the NCATS CANVASS Library (AID 1347374). Note: nearly all actives have a fitted effect of over 60% in size. Note: potency is the fitted concentration of half-maximal effect. A digest of the protocol:
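HRE-bla ME-180 cells (2,000/well, 0.5% dialyzed FBS) were pre-incubated 5 h, then given an 11-point compound series plus CoCl2 (60 uM solution as added) for 17 h at 37C. CCF4 β-lactamase read (ex 405, em 460/530 nm) after 2 h at RT.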

The nature of experiment [12]: DH5-alpha competent E. coli microbial cell viability qHTS against the NCATS CANVASS Library (AID 1347377). The note with it: outcome: dose series up to 46.1 µM unless noted. The method in brief:
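DH5-alpha E. coli suspension (0.9 OD culture diluted to 0.2 OD) exposed to compounds in an 11-point series, overnight at 37C, 5% CO2. Viability read as ATP by BacTiter-Glo luminescence after 20 min at room temperature.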

The nature of experiment [13]: qHTS for Activators of p53 Stress Response Pathway screened against the NCATS CANVASS Library (AID 1347388). Note: potency is the fitted concentration of half-maximal effect. A digest of the protocol: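 p53RE-bla HCT-116 cells (4000/well) were pre-incubated for 5 h, then treated with compound (11 points) for 16 h at 37C. After 2 h with CCF4, the 460/530 nm ratio gave reporter activation; CellTiter-Glo measured viability.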
Experiment [14] in a line: qHTS for activators of Nrf2/ARE signaling pathway screened against the NCATS CANVASS Library (AID 1347391). Note: nearly all actives have a fitted effect of over 60% in size. The method in brief:
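ARE-bla HepG2 beta-lactamase reporter cells, 2000 cells/well, were preincubated 5 h, then exposed to compounds (11-point series) for 16 h at 37C. CCF4 fluorescence (ex 405, em 460/530 nm) after 2 h at room temperature.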

Experiment [15] in a line: qHTS for activators of dead-cell proteases activity screened against the NCATS CANVASS Library (AID 1347392).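 Note: luminescence from protease leaking out of membrane-damaged cells cleaving impermeant substrate; rising signal means more cytotoxicity.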 Note: potency is the fitted concentration of half-maximal effect. A digest of the protocol: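 HepG2 cells, 2000/well, attached 18 h at 37C, then exposed to compounds (11-point qHTS) for 5 h. Dead-cell protease release read as luminescence from cell-impermeant AAF-aminoluciferin substrate after 15 min at room temperature.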
The nature of experiment [16]: qHTS for inhibitors of ER calcium dysfunction: SERCaMP assay screened against the NCATS CANVASS Library (AID 1347393).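 Note: series mostly up to about 77 µM; lower secreted reporter signal means inhibitor of ER calcium depletion; nearly all actives have a fitted effect of over 40% in size.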 A digest of the protocol:
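SH-SY5Y GLuc-SERCaMP, 1000 cells/well, 4 h attach; cpd 16 h, 37C/5% CO2; thapsigargin (added as 6x 600 nM) 4 h; coelenterazine; luminescence. Reduced reporter release = ER Ca stabilization.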

Experiment [17] can be described thus: qHTS for inhibitors of Wild type Zika virus screened against the NCATS CANVASS Library (AID 1347396).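 Note: ATP luminescence of surviving cells so rescue from viral cell killing; series mostly up to about 46 µM.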 The method in brief:
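Vero 766 (African green monkey) cells, 1000 per well, attached overnight, then compounds were added in an 11-point series before wild-type Zika virus infection. After 72 h at 37C, cell viability was read as CellTiter Glo luminescence.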

The nature of experiment [18]: HPAF-II 12hr Apoptosis Induction qHTS against the NCATS CANVASS Library (AID 1347358). The method in brief: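 HPAF-II cells (500/well, DMEM + 10% FBS) were exposed to compounds for 12 hours at 37 degrees C. Caspase-3/7 activity was then read by Caspase-Glo 3/7 luminescence after 15 min at room temperature.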
The nature of experiment [19]: Inflammasome Signaling qHTS Counterscreen: IL-1-beta AlphaLISA counterscreen against the NCATS CANVASS Library (AID 1347381).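 Note: cell-free check with purified IL-1β in medium and no THP-1 cells; series mostly up to about 57 µM.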 A digest of the protocol:
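To flag interference with the AlphaLISA read-out, a known amount of purified IL-1-beta (4 pg) replaced cell supernatant. Detection used anti-IL-1-beta acceptor beads, biotinylated antibody and streptavidin donor beads at room temperature.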

Experiment [20] deals with Luciferin 4-monooxygenase (Photinus pyralis) (UniProt P08659). The experiment is described as follows: Firefly luciferase counterscreen qHTS: Assay Interference Panel against the NCATS CANVASS Library (AID 1347363). Note: series mostly up to about 57 µM. The method in brief:
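Purified P. pyralis luciferase (0.04 ug/mL, 4x reagent) added to Tris-acetate buffer with 0.013 mM D-luciferin, 0.013 mM ATP and 13.3 mM Mg-acetate; compounds preincubated 15 min, then luminescence read after 5 min, RT.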

Sequence of Luciferin 4-monooxygenase (Photinus pyralis) (P08659 whole entry, looked up): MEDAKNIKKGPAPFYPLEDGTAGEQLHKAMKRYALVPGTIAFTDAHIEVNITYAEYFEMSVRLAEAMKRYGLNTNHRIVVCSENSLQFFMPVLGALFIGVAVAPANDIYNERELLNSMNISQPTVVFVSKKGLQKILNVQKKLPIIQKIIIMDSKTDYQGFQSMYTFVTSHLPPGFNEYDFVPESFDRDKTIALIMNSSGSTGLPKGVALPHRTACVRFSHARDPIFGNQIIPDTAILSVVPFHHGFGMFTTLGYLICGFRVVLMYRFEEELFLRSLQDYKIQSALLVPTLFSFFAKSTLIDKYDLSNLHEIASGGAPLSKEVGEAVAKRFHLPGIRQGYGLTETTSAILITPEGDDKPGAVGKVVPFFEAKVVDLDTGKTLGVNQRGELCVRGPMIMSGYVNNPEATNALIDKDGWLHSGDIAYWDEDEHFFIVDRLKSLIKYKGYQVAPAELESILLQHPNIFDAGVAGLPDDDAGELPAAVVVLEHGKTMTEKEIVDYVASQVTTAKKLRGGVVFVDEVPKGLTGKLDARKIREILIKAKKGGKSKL

In the case of `C=C1CCC2C(C)(C(=O)O)CCC(CC/C(C)=C/C(=O)NC(CCC(N)=O)C(=O)O)[C@@]2(C)C1` (some centres not stated), the Potency result in experiment [1], in experiment [2], in experiment [3], in experiment [4], in experiment [5] and in [6] was “inactive” in each case. In addition, the Potency entry in [7], in experiment [8], in experiment [9], in [10], in experiment [11] and in experiment [13] was “inactive” each time. The Potency entry in experiment [14], in experiment [15] and in [16] was “inactive” in each case. For the same compound, the result in experiment [12] and in experiment [17] was inactive.

Consider `O=C(OC[C@H]1O[C@@H](OC(=O)c2cc(O)c(O)c(O)c2)[C@H](OC(=O)c2cc(O)c(O)c(O)c2)[C@@H](OC(=O)c2cc(O)c(O)c(O)c2)[C@@H]1OC(=O)c1cc(O)c(O)c(O)c1)c1cc(O)c(O)c(O)c1`, for which the Potency in experiment [4] was 8.33 µM (active); in experiment [8], 23.5 µM (active); in experiment [10] it was 23.5 µM (active); in experiment [13] it was 11.7 µM (active). For the same compound, the Potency result in experiment [18], in experiment [6] and in experiment [9] was “inactive” throughout. The result in experiment [19] and in experiment [17] was inactive.

On to `CC[C@H](O)CCCCC[C@@H]1NC(=O)[C@H]2CCCCN2C(=O)[C@H]([C@H](C)CC)NC(=O)[C@H](Cc2cn(OC)c3ccccc23)NC1=O`, for which, in experiment [4], the Potency was 23.5 µM (active). Besides, the Potency entry in [20], in [7], in experiment [11], in experiment [13], in [14] and in [15] was “inactive” in each case. The Potency result in experiment [16] is “inactive”. The compound was classed as inactive in [12] and in [19].

Consider `CC(=O)Oc1cc2c(c(OC(C)=O)c1C1CCc3cc(Cl)c(Cl)n31)C(=O)n1c-2cc(Cl)c1Cl` (configuration not stated), for which the Potency in experiment [2] is 7.47 µM (active); in experiment [3], 4.73 µM (active); in experiment [4] it was 11.8 µM (active); in experiment [5] it was 16.6 µM (active); in experiment [7] it was 14.8 µM (active); in experiment [8] it was 10.5 µM (active). In addition, the Potency in experiment [10] was 14.8 µM (active); in experiment [11], 3.34 µM (active). In addition, the Potency entry in experiment [18], in experiment [6], in experiment [9] and in experiment [14] was “inactive” each time. Besides, the result in [19] was inactive.

With `Cc1cc(C)c(O)c(C(=O)CC2CC(=O)NC(=O)C2)c1`, the Potency result in [3], in [18], in experiment [6], in [20], in [9] and in experiment [13] was “inactive” each time. The Potency in [4] was 4.69 µM (active); in [5], 3.72 µM (active); in experiment [7], 7.43 µM (active); in [8], 1.32 µM (active); in [10] it was 2.64 µM (active); in experiment [11] it was 7.47 µM (active). In addition, the call in experiment [12], in experiment [19] and in experiment [17] was inactive.

Turning to `C/C(=C\[C@H](C)C(=O)C[C@H](O)CC1CC(=O)NC(=O)C1)[C@@H]1OC(=O)CCCC/C=C/C[C@@H](O)[C@@H]1C`, the Potency entry in experiment [3], in experiment [20], in experiment [7], in experiment [9], in experiment [13] and in experiment [15] was “inactive” in each case. For the same compound, the Potency entry in [16] was “inactive”. The Potency in [4] is 2.35 µM (active); in experiment [5], 7.43 µM (active); in experiment [8] it was 1.66 µM (active); in experiment [10] it was 2.64 µM (active); in experiment [11], 4.72 µM (active). Moreover, the result in experiment [12], in [19] and in [17] was inactive.

`Oc1ccc(C2Oc3cc(O)c4c(c3[C@@H]2c2cc(O)cc(O)c2)[C@H]2C(c3ccc(O)cc3)c3c(O)cc5c(c3[C@H]2C4c2ccc(O)cc2)[C@H](c2cc(O)cc(O)c2)C(c2ccc(O)cc2)O5)cc1` (some centres not stated): the Potency was 16.7 µM (active) in [2], 4.18 µM (active) in [4] and 9.35 µM (active) in [8]. Also, the Potency result in experiment [3], in experiment [5], in [18], in experiment [6], in experiment [7] and in experiment [11] was “inactive” each time. Moreover, the Potency entry in experiment [14], in [15] and in experiment [16] was “inactive” each time. Moreover, the call in experiment [12], in [19] and in [17] was inactive.

Turning to `CO/C=C/C(=O)c1cc2cnc3c(N)cc(=NC(=O)C(C)C)c([nH]1)c23`, the Potency in experiment [2] is 0.0375 µM (active); in [4] it was 0.0296 µM (active); in experiment [5] it was 0.166 µM (active); in [7], 0.296 µM (active); in experiment [8], 0.372 µM (active); in experiment [10], 0.132 µM (active). The Potency in experiment [11] was 0.0334 µM (active); in experiment [15] it was 23.4 µM (active). For the same compound, the Potency entry in experiment [6], in [20], in [14] and in experiment [16] was “inactive” in each case. Also, the call in experiment [12] was inactive.
